Cardiac RTF inh = cardiac RTF calcium desensitization | IANBD-labeled cardiac RTF, Ca2+ fluorescence | hit rate 0.12% among 340,000 | inhibition, % at 7.15 µM;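 active = inhibition above the mean inhibition of all tested compounds plus 3 SD, cut at about 17% in these data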;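 note: assay run at fixed EC70 calcium of 1.6 mM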
CRFR2-BP ag = CRF-BP/CRF-R2 complex agonism; hit rate 0.46% among 350,000; HEK293 CRF-R2/CRF-BP, calcium dye fluorescence (FLIPR); percent of saturating CRF peptide response; AID 588473; activation, % at 13.2 µM;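 active = activation of at least 50%, plus an integration ratio under a set limit after plate pattern correction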
Keap1-Nrf2 PPI = inhibitors of human Keap1-Nrf2 protein-protein interaction; AID 504523; hit rate 0.15% among 340,000; Keap1 Kelch-Nrf2 peptide fluorescence polarization, 1536-well; inhibition, % at 9.4 µM; in the data active = inhibition above about 12%;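 note: human Keap1 Kelch domain with fluorescein labeled Nrf2 9mer peptide probe; higher means more block of Keap1 binding to Nrf2 peptide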
CRFBP-R2 block = blocks CRF-induced signaling of the CRF-BP/CRF-R2 complex. AID 588475. HEK293 CRF-R2/CRF-BP, CRF-induced calcium fluorescence. hit rate 0.59% among 350,000. inhibition, % at 11.8 µM;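 active = inhibition of the ligand-induced calcium signal above about 50% at the single tested concentration, limit read from the data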
C-LANA FP = inhibitors of KSHV LANA C-terminal domain DNA binding; MBP-C-LANA/FAM-LBS DNA binding, fluorescence polarization; inhibition, % at 9 µM; hit rate 0.078% among 340,000; AID 504423;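 active = highest replicate inhibition at or above 60% at 9 µM, even if other replicates fall short; inactive = all replicates below 60% inhibition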
cardiac RTF act = cardiac RTF calcium sensitization; P19429+P45379; IANBD-labeled TnC RTF fluorescence at EC20 calcium; 0% EC20 calcium, 100% full calcium; activation, % at 7.2 µM; hit rate 0.24% among 340,000; AID 493008;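 active = activation above the mean over all tested compounds plus 3 SD, cut at about 30% in these data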;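 note: rise in fluorescence read as greater calcium sensitivity of cardiac thin filaments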
Keap1 TSA = Keap1 (human) Kelch domain binding | shares compounds with Keap1-Nrf2 PPI | Keap1 Kelch thermal shift, delta Tm; stronger effect = higher value | max delta Tm, degrees C | hit rate 8% among 400 | AID 651823; in the data active = max delta Tm above about 0.48 degrees C
Dye-only ctr = counter-screen for Keap1 thermal shift hits: dye-only artifacts | shares compounds with Keap1-Nrf2 PPI | Sypro Orange dye-only thermal melt, no protein, delta Tm; top dose 26 µM | delta Tm, degrees C (test concentration not listed) | 140 tested, under 10 active | AID 651858;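 active = at highest dose tested, delta Tm positive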
Large screens that a line does not name were inactive (follow-up assays come after a bar, where shown). A selection: hits, their analogues and other compounds. The true share with any hit is near 1.3%.

Cc1cc(C)c(S(=O)(=O)C(C)C)c(=O)[nH]1	none
O=C(COC(=O)/C=C/c1cccc(Cl)c1)NC1CC1	Keap1-Nrf2 PPI 24 | Keap1 TSA inactive | Dye-only ctr inactive
COc1ccc(NC(=O)NS(=O)(=O)c2ccc(C)cc2)cn1	Keap1-Nrf2 PPI 77, C-LANA FP 104, cardiac RTF act 348 | Keap1 TSA inactive
Cc1nc(NS(=O)(=O)c2ccccc2)sc1NC(=O)OCCN(C)C	Keap1-Nrf2 PPI 27 | Keap1 TSA inactive
CCOc1cccc(N(C(=O)CNC(=O)c2ccco2)C(C(=O)NCC2CCCO2)c2ccccc2)c1 (centres undefined)	none
O=C(CCCCl)NC(=S)Nc1ccc(N2CCOCC2)cc1	Keap1-Nrf2 PPI 33 (no result: Cardiac RTF inh, cardiac RTF act) | Keap1 TSA inactive | Dye-only ctr inactive
CN(CC(=O)Nc1cc(C(F)(F)F)ccc1-n1cncn1)Cc1ccccc1N1CCOCC1	Keap1-Nrf2 PPI 41 | Keap1 TSA inactive | Dye-only ctr inactive
Cc1ccc(C2(C)NC(=O)N(CC(=O)N3CCN(S(=O)(=O)c4cccc(F)c4)CC3)C2=O)cc1 (centres undefined)	none
O=c1cc(CN2CCCc3ccccc32)nc2sccn12	Keap1-Nrf2 PPI 58, cardiac RTF act 62 | Keap1 TSA inactive
CCN(CC)c1nc2ccccc2nc1C(C#N)C(=O)NCCCOC (centres undefined)	none
C[C@@H](O)C(C(=O)N1CCNCC1)n1cc([C@@H](N)CCCCN)nn1 (some centres undefined)	none
CCc1csc(CNC(=O)C2CCC(=O)N(Cc3cccc(F)c3)C2)n1 (centres undefined)	none
Cc1nnc(NC(=O)C(C)Sc2nnc(-c3ccco3)n2C)s1 (centres undefined)	none
Cc1cc(C)c2nc3sc(C(=O)N4CCOCC4)c(N)c3cc2c1	Keap1-Nrf2 PPI 14 | Keap1 TSA inactive
Cc1cc(-c2ccccc2C(=O)O)on1	none
O=C(Cc1ccc(S(=O)(=O)N2CCOCC2)s1)Nc1nc2c(s1)CCCC2	Keap1-Nrf2 PPI 18 | Keap1 TSA inactive
COc1cc(NC(=O)CSc2nc3cc(C)ccc3cc2C)c(C(=O)O)cc1OC	Keap1-Nrf2 PPI 16 | Keap1 TSA inactive | Dye-only ctr inactive
CCCOc1ccc(NC(=O)c2c(-c3ccccc3)noc2C)cc1	none
CC(C)NC(=O)N(C)C[C@H]1Oc2ccc(NS(=O)(=O)c3cn(C)cn3)cc2C(=O)N([C@H](C)CO)C[C@@H]1C	Keap1-Nrf2 PPI 29 | Keap1 TSA inactive
Cc1oc2c(cc(NS(=O)(=O)c3ccc(C(C)C)cc3)c3ccccc32)c1C(=O)O	Keap1-Nrf2 PPI 20 | Keap1 TSA 0.52
COc1ccc(NC(=O)Cn2nnc(-c3ccccc3F)n2)cc1Cl	none
Cc1cc[n+](-c2[nH]c(=O)sc2/C=N/N=C(\[O-])c2ccccc2)cc1C	Keap1-Nrf2 PPI 43, C-LANA FP 62, cardiac RTF act 55 | Keap1 TSA inactive
CCCCCCCCSc1n[nH]c(N)n1	none
O=C1NCN(c2ccccc2)C12CCN(c1nnnn1-c1ccccc1)CC2	none
N#CC1=C(N)Oc2ccc3ccc(O)cc3c2C1c1ccsc1 (centres undefined)	CRFR2-BP ag 71, Keap1-Nrf2 PPI 17, C-LANA FP 87, cardiac RTF act 99 | Keap1 TSA inactive

Source: PubChem
